Test results: PubChem BioAssay AID1159580 (chemical genetic matrix, 2015)
“And” between values parts separate entries of the source, which are not always exact repeats. Equal entries are not always repeated. In all, about 5,500 compounds went through this assay and about 2,000 (36%) were called active. Not shown: some 18% with an inconclusive outcome. No stated cut-off is given here; in the data, active means normalized growth mostly below about 0.91 (no sharp cut-off); inconclusive means no clear call, values can overlap the other calls; inactive means mostly above about 0.92. Some of the results follow.

Experiment: chemical genetic growth profiling, strain panel (AID 1159580);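 further: tested at 20 µM; growth read once vehicle control cultures reached saturation at 30 °C; 1 = growth at the plate median or of vehicle wells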
Details: growth OD

Measured: normalized growth

CC1=C(/C=C/C(C)=C/C=C/C(C)=C\C(=O)O)C(C)(C)CCC1
inactive: S. cerevisiae deletion strains, locus YJR075W, strain HOC1, stronger effect = lower value 0.962 and 1.01 | S. cerevisiae deletion strains, locus YKL009W, strain mrt4, stronger effect = lower value 0.94 | S. cerevisiae deletion strains, locus YKL068W, stronger effect = lower value 1 | S. cerevisiae deletion strains, locus YKL085W, strain MDH1 (second series), stronger effect = lower value 0.941 | S. cerevisiae deletion strains, locus YKL085W, strain MDH1, stronger effect = lower value 0.941 | S. cerevisiae deletion strains, locus YKL160W, strain elf1, stronger effect = lower value 0.977 | S. cerevisiae deletion strains, locus YKL190W, strain CNB1, stronger effect = lower value 0.989 | S. cerevisiae deletion strains, locus YKR001C, strain vps1, stronger effect = lower value 0.942 | S. cerevisiae deletion strains, locus YKR026C, strain gcn3, stronger effect = lower value 0.982 | S. cerevisiae deletion strains, locus YKR091W, strain srl3, stronger effect = lower value 0.988 | S. cerevisiae deletion strains, locus YLL001W, strain dnm1, stronger effect = lower value 0.93 | S. cerevisiae deletion strains, locus YLL026W, stronger effect = lower value 0.966 | S. cerevisiae deletion strains, locus YLL041C, strain sdh2, stronger effect = lower value 0.99 | S. cerevisiae deletion strains, locus YLR027C, strain aat2, stronger effect = lower value 0.958 | S. cerevisiae deletion strains, locus YLR039C, strain RIC1, stronger effect = lower value 0.866 | S. cerevisiae deletion strains, locus YLR058C, strain SHM2, stronger effect = lower value 1 | S. cerevisiae deletion strains, locus YLR102C, strain apc9, stronger effect = lower value 1 | S. cerevisiae deletion strains, locus YLR113W, strain HOG1, stronger effect = lower value 1.08 | S. cerevisiae deletion strains, locus YLR221C, strain rsa3, stronger effect = lower value 1.02 | S. cerevisiae deletion strains, locus YLR258W, strain gsy2, stronger effect = lower value 0.992 | S. cerevisiae deletion strains, locus YLR262C, strain YPT6 (second series), stronger effect = lower value 0.925 | S. cerevisiae deletion strains, locus YLR262C, strain YPT6, stronger effect = lower value 0.875 | S. cerevisiae deletion strains, locus YLR268W, strain sec22, stronger effect = lower value 0.966 | S. cerevisiae deletion strains, locus YLR320W, strain mms22, stronger effect = lower value 0.993 | S. cerevisiae deletion strains, locus YLR330W, strain CHS5, stronger effect = lower value 1.01 | S. cerevisiae deletion strains, locus YLR342W, strain FKS1 (second series), stronger effect = lower value 0.952 | S. cerevisiae deletion strains, locus YLR342W, strain FKS1, stronger effect = lower value 0.953 | S. cerevisiae deletion strains, locus YLR357W, strain rsc2, stronger effect = lower value 0.982 | S. cerevisiae deletion strains, locus YLR370C, strain arc18, stronger effect = lower value 0.996 | S. cerevisiae deletion strains, locus YLR371W, strain rom2, stronger effect = lower value 1.01 | S. cerevisiae deletion strains, locus YLR384C, strain iki3, stronger effect = lower value 0.973 | S. cerevisiae deletion strains, locus YLR418C, strain cdc73, stronger effect = lower value 0.846 | S. cerevisiae deletion strains, locus YML016C, strain PPZ1, stronger effect = lower value 1 | S. cerevisiae deletion strains, locus YML032C, strain rad52, stronger effect = lower value 0.978 | S. cerevisiae deletion strains, locus YML120C, strain ndi1, stronger effect = lower value 0.977 | S. cerevisiae deletion strains, locus YML124C, strain tub3, stronger effect = lower value 0.998 | S. cerevisiae deletion strains, locus YMR058W, strain fet3, stronger effect = lower value 0.978 | S. cerevisiae deletion strains, locus YMR078C, strain ctf18, stronger effect = lower value 0.998 | S. cerevisiae deletion strains, locus YMR125W, strain sto1, stronger effect = lower value 1.01 | S. cerevisiae deletion strains, locus YMR129W, stronger effect = lower value 0.987 | S. cerevisiae deletion strains, locus YMR205C, strain PFK2, stronger effect = lower value 0.971 | S. cerevisiae deletion strains, locus YMR223W, strain ubp8, stronger effect = lower value 0.976 | S. cerevisiae deletion strains, locus YMR231W, strain pep5, stronger effect = lower value 0.98 | S. cerevisiae deletion strains, locus YMR263W, strain SAP30, stronger effect = lower value 0.956 | S. cerevisiae deletion strains, locus YMR307W, strain GAS1, stronger effect = lower value 0.909 and 1.05 | S. cerevisiae deletion strains, locus YNL067W, strain RPL9B, stronger effect = lower value 0.951 | S. cerevisiae deletion strains, locus YNL071W, strain lat1, stronger effect = lower value 0.994 | S. cerevisiae deletion strains, locus YNL128W, strain TEP1, stronger effect = lower value 0.985 | S. cerevisiae deletion strains, locus YNL153C, strain GIM3, stronger effect = lower value 0.933 | S. cerevisiae deletion strains, locus YNL175C, strain NOP13, stronger effect = lower value 1.02 | S. cerevisiae deletion strains, locus YNL183C, strain NPR1, stronger effect = lower value 0.952 | S. cerevisiae deletion strains, locus YNL197C, strain WHI3, stronger effect = lower value 1.03 | S. cerevisiae deletion strains, locus YNL209W, strain ssb2, stronger effect = lower value 0.988 | S. cerevisiae deletion strains, locus YNL224C, strain SQS1, stronger effect = lower value 1.01 | S. cerevisiae deletion strains, locus YNL233W, strain BNI4, stronger effect = lower value 0.947 | S. cerevisiae deletion strains, locus YNL248C, strain rpa49, stronger effect = lower value 1.02 | S. cerevisiae deletion strains, locus YNL250W, strain rad50, stronger effect = lower value 0.992 | S. cerevisiae deletion strains, locus YNL271C, strain bni1, stronger effect = lower value 0.994 | S. cerevisiae deletion strains, locus YNL298W, strain CLA4, stronger effect = lower value 0.979 | S. cerevisiae deletion strains, locus YNL307C, strain MCK1, stronger effect = lower value 0.931 | S. cerevisiae deletion strains, locus YNL322C, strain KRE1 (second series), stronger effect = lower value 0.986 | S. cerevisiae deletion strains, locus YNL322C, strain KRE1, stronger effect = lower value 0.997 and 1.03 | S. cerevisiae deletion strains, locus YNR049C, strain mso1, stronger effect = lower value 0.988 | S. cerevisiae deletion strains, locus YNR052C, strain pop2, stronger effect = lower value 1.01 | S. cerevisiae deletion strains, locus YOL006C, strain TOP1, stronger effect = lower value 0.909 | S. cerevisiae deletion strains, locus YOL012C, strain htz1 0.855 | S. cerevisiae deletion strains, locus YOL147C, strain pex11, stronger effect = lower value 0.995 | S. cerevisiae deletion strains, locus YOR001W, strain rrp6, stronger effect = lower value 0.965 | S. cerevisiae deletion strains, locus YOR061W, strain CKA2, stronger effect = lower value 1.01 | S. cerevisiae deletion strains, locus YOR069W, strain VPS5, stronger effect = lower value 1.01 | S. cerevisiae deletion strains, locus YOR070C, strain gyp1, stronger effect = lower value 0.996 | S. cerevisiae deletion strains, locus YOR080W, strain dia2, stronger effect = lower value 0.986 | S. cerevisiae deletion strains, locus YOR083W, strain WHI5 (second series), stronger effect = lower value 1.03 | S. cerevisiae deletion strains, locus YOR083W, strain WHI5, stronger effect = lower value 0.954 | S. cerevisiae deletion strains, locus YOR106W, strain vam3, stronger effect = lower value 0.927 | S. cerevisiae deletion strains, locus YOR136W, strain idh2, stronger effect = lower value 0.991 | S. cerevisiae deletion strains, locus YOR144C, strain elg1, stronger effect = lower value 1.01 | S. cerevisiae deletion strains, locus YOR184W, strain ser1, stronger effect = lower value 0.95 | S. cerevisiae deletion strains, locus YOR231W, strain MKK1, stronger effect = lower value 1.05 | S. cerevisiae deletion strains, locus YOR265W, strain rbl2, stronger effect = lower value 0.987 | S. cerevisiae deletion strains, locus YOR270C, strain vph1, stronger effect = lower value 0.835 | S. cerevisiae deletion strains, locus YOR290C, strain snf2, stronger effect = lower value 1.01 | S. cerevisiae deletion strains, locus YOR316C, strain cot1, stronger effect = lower value 1.01 | S. cerevisiae deletion strains, locus YPL051W, strain arl3, stronger effect = lower value 0.983 | S. cerevisiae deletion strains, locus YPL055C, strain LGE1, stronger effect = lower value 0.918 | S. cerevisiae deletion strains, locus YPL078C, strain atp4, stronger effect = lower value 0.947 | S. cerevisiae deletion strains, locus YPL106C, strain sse1, stronger effect = lower value 1.02 | S. cerevisiae deletion strains, locus YPL240C, strain hsp82, stronger effect = lower value 0.977 | S. cerevisiae deletion strains, locus YPL241C, strain CIN2, stronger effect = lower value 1.01 | S. cerevisiae deletion strains, locus YPL256C, strain CLN2, stronger effect = lower value 1.04 | S. cerevisiae deletion strains, locus YPR119W, strain clb2, stronger effect = lower value 1 | S. cerevisiae deletion strains, locus YPR141C, strain kar3, stronger effect = lower value 0.989 | S. cerevisiae deletion strains, locus YPR163C, strain tif3, stronger effect = lower value 1 | S. cerevisiae deletion strains, locus YPR167C, strain met16, stronger effect = lower value 1 | S. cerevisiae deletion strains, strain wtn01, stronger effect = lower value 0.956 | S. cerevisiae strains, strain wild type, stronger effect = lower value 0.975
